FEN1 inh: qHTS Assay for the Inhibitors of Human Flap endonuclease 1 (FEN1). P39748. Recombinant FEN1 flap cleavage, fluorescence, 15 min. Potency, µM (doses to about 114 µM), usual class: inhibitors. 0.35% of 390,000 active. AID 588795, 2011; note: nearly all actives have a fitted effect of over 65% in size
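In this screen, 50 nM flap DNA substrate was added to 10 nM FEN1 pretreated with compound for 15 min at room temperature; cleavage was followed with reads at 0 and 15 min, and Hill fitting gave concentration–response parameters.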
WRN helicase inh: qHTS for Inhibitors of WRN Helicase; 0.46% of 360,000 active; Potency, µM (series often up to 114 µM), usual class: inhibitors; Bifunctional 3'-5' exonuclease/ATP-dependent helicase WRN (Homo sapiens), Q14191; WRN helicase unwinding, fluorescent forked duplex, kinetic; note: nearly all actives have a fitted effect of over 55% in size
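Fluorescence dequenching readout, ex 525 nm/em 598 nm, kinetic mode: forked duplex DNA (100 nM final) with adjacent fluorophore and quencher unwound by WRN (20 nM final) with 2 mM ATP. Compound preincubation 15 min, room temperature.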
POLK inh: qHTS for Inhibitors of Polymerase Kappa; purified Pol kappa, fluorescent DNA synthesis assay, 10 min; Potency, µM (titrated, usually from 107 µM), most hits filed as inhibitors; 0.53% of 400,000 active; AID 588579, 2011
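Pol kappa 10 nM + cpd, 15 min RT; start w/ substrate 50 nM final; fluorescence kinetic read, 0 and 10 min. Neg ctrl: buffer, no enzyme.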
Pol eta inh: qHTS for Inhibitors of Polymerase Eta. DNA polymerase eta (Homo sapiens), Q9Y253. recombinant Pol eta, fluorescent DNA replication assay. Potency, µM (doses to about 114 µM), most hits filed as inhibitors. 1.2% of 390,000 active. AID 588591, 2011
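Fluorescent replication assay: 50 nM final substrate added after a 15 min room-temperature compound preincubation with 10 nM enzyme. Signal taken at 0 min and again at 10 min.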
POLI inh: qHTS for Inhibitors of Polymerase Iota; Pol iota fluorescent replication assay, 10 min; Potency, µM (top dose mostly 115 µM), most hits filed as inhibitors; 1% of 390,000 active; AID 588590, 2011
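Pol iota at 10 nM preincubated 15 min with compounds at room temperature; reaction started with fluorescent substrate, 50 nM final. Fluorescence read kinetically at 0 and 10 min; buffer-only wells as negative control.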
POLB inh: qHTS Assay for Inhibitors of DNA Polymerase Beta; P06746; Pol beta primer extension/strand displacement, fluorescence kinetic; Potency, µM (highest dose often 114 µM), hits mostly inhibitors; 1.3% of 340,000 active
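Enzyme-only controls used 10 nM Pol beta; buffer lacking enzyme served as negative control. Compound preincubated 15 min, then 50 nM substrate added; 0 and 10 min reads at room temperature.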
Large screens that a line does not name were inactive. Most compounds without a hit are left out; they make up all but 2.4% or so of the library. Calls come from the whole dose curve; as a rule, active = well fitted curve in the direction sought with a large enough effect; inconclusive = small, poorly fitted or top-dose-only effect, or another doubt; inactive = no such curve, though single readings can be large; an effect the other way counts as inactive or inconclusive.

CCOC(=O)c1sc(N/N=C/c2ccccc2)nc1C	WRN helicase inh inconclusive
O=C(Nc1ccc(-c2nnc(-c3ccccc3)o2)cc1)C(F)(F)F	none
Cc1ccccc1/C=C1\Oc2ccccc2C1=O	none (no result: POLB inh)
O=C(CCCN1C(=O)/C(=C\c2ccccc2)SC1=S)Nc1cccc(C(=O)O)c1	POLI inh inconclusive
Fc1cccc2sc(Nc3nnc(-c4ccco4)o3)nc12	WRN helicase inh inconclusive, Pol eta inh inconclusive, POLI inh inconclusive, POLB inh 18µM
Cc1cnc(CNc2cc(-c3ccoc3)ncn2)cn1	none (no result: FEN1 inh, WRN helicase inh, Pol eta inh, POLI inh, POLB inh)
O=C(Nc1cc(Cl)ccc1Cl)c1cc([N+](=O)[O-])cc(Br)c1O	FEN1 inh 50µM, POLI inh inconclusive (no result: WRN helicase inh, Pol eta inh, POLB inh)
Cc1noc(-c2ccc(CSCCC(=O)O)cc2)c1NC(=O)OC(C)c1ccccc1Cl (stereo not drawn)	none (no result: FEN1 inh, WRN helicase inh, Pol eta inh, POLI inh, POLB inh)
COc1ccccc1N1CCN(S(=O)(=O)CCNC(=O)COc2ccc(C(C)C)cc2)CC1	POLB inh inconclusive (no result: WRN helicase inh)
CCOc1cc(/C=C2\CN(C)C/C(=C\c3ccc(O)c(OCC)c3)C2=O)ccc1O	Pol eta inh 44.7µM, POLI inh inconclusive
CCOC(=O)C1=C(Cc2ccc(F)cc2)C(=O)c2ccccc2C1=O	FEN1 inh inconclusive, WRN helicase inh 50µM, Pol eta inh inconclusive, POLI inh inconclusive
CCN(CC)c1ccc(C(=O)NCc2ccc3c(c2)CCN3C(=O)c2ccc(F)cc2)cc1	Pol eta inh 79µM (no result: WRN helicase inh)
CC[C@H](C)[C@H](N)C(=O)N[C@H](C(=O)N[C@@H](CO)C(=O)N[C@@H](C)C(=O)N[C@H](C(=O)N[C@H](C(=O)NCC(=O)N[C@H](C(=O)N[C@@H](CC(C)C)C(=O)O)[C@@H](C)CC)C(C)C)C(C)C)[C@@H](C)CC	none (no result: FEN1 inh, WRN helicase inh, Pol eta inh, POLI inh, POLB inh)
O=C(O)C1CCCN1S(=O)(=O)c1ccc2ccccc2c1 (stereo not drawn)	none
Cc1ccc(-c2cc(C(=O)Nc3ccccc3C)c3ccccc3n2)o1	Pol eta inh inconclusive, POLB inh 10µM
CC(=O)Nc1cc(OC(C)=O)c2nonc2c1OC(C)=O	Pol eta inh 50.1µM, POLI inh 0.794µM
Cc1ccc(/C=C/C(=O)OCC(=O)NC(=O)NCc2ccco2)cc1	Pol eta inh 50µM, POLI inh inconclusive (no result: POLB inh)
O/N=C(/C[n+]1ccsc1)c1ccc(I)cc1	none (no result: WRN helicase inh, Pol eta inh, POLB inh)
c1cnc2[nH]ccc2c1	none (no result: WRN helicase inh, Pol eta inh, POLB inh)
N#C/C(=C\c1ccc(N2CCOCC2)c([N+](=O)[O-])c1)c1nc2ccccc2[nH]1	FEN1 inh inconclusive
NCCCN(Cc1ccc(Cl)cc1)c1ccc(Br)cn1	none (no result: WRN helicase inh, Pol eta inh, POLB inh)
C(=C\c1nc2ccccc2nc1/C=C/c1ccc2c(c1)OCO2)/c1ccc2c(c1)OCO2	none (no result: WRN helicase inh, Pol eta inh, POLB inh)
O=[N+]([O-])c1ccc(/C=N/N=C/c2ccc([N+](=O)[O-])o2)o1	POLK inh inconclusive, Pol eta inh inconclusive, POLI inh 22.4µM
N#C/C(=C\c1ccccc1O)C(=O)Nc1cccnc1	Pol eta inh inconclusive, POLI inh 89µM
CC(=O)Nc1cccc(NC(=O)Nc2cccc(Cl)c2C)c1	POLB inh 44.7µM
O=C(Nc1cccc(C(=O)Nc2ccc(S(=O)(=O)O)c3cc(S(=O)(=O)O)cc(S(=O)(=O)O)c23)c1)Nc1cccc(C(=O)Nc2ccc(S(=O)(=O)O)c3cc(S(=O)(=O)O)cc(S(=O)(=O)O)c23)c1	FEN1 inh 1µM, POLK inh 1.9µM, Pol eta inh 1.8µM, POLI inh 10µM, POLB inh 2.4µM (no result: WRN helicase inh)
CCOc1cc2c3c(c1)C(C)=CC(C)(C)N3C(=O)C2=O	none
CC1=Nc2ccccc2/C1=C\c1nc(-c2ccccc2)oc1O	POLI inh inconclusive
NC(=O)C(=CNc1nc(-c2ccc(Cl)c(Cl)c2)cs1)C(N)=O	POLB inh 1.41µM (no result: FEN1 inh, WRN helicase inh, POLK inh, Pol eta inh, POLI inh)
CC(C)c1ccc(Nc2nc(Nc3ccc(Cl)cc3)nc(N3CCOCC3)n2)cc1	none (no result: WRN helicase inh, Pol eta inh, POLB inh)
NC(=O)c1ccsc1NC(=O)COC(=O)c1ccncc1	POLI inh inconclusive (no result: POLB inh)
COc1ccc(N(CC(=O)NCc2ccco2)S(=O)(=O)c2ccc(OC)c(OC)c2)cc1	none
CSc1nc(SCC(N)=O)c2c3c(sc2n1)CN(C)CC3	FEN1 inh 50.1µM, WRN helicase inh inconclusive, Pol eta inh inconclusive, POLI inh inconclusive, POLB inh inconclusive
CCN(CC)CCN(C(=O)c1ccco1)c1nc2cc(C)cc(C)c2s1	POLB inh 56µM (no result: WRN helicase inh)
Oc1cccc2ccc[n+](CC(O)CBr)c12 (stereo not drawn)	none (no result: WRN helicase inh, Pol eta inh, POLB inh)
Oc1ccc(NCc2ccccc2OCc2ccccc2)cc1	FEN1 inh inconclusive, Pol eta inh inconclusive, POLI inh 7.08µM
CCOc1cc(/C=N/Nc2nn3cnnc3c3ccccc23)ccc1O	FEN1 inh inconclusive, Pol eta inh inconclusive, POLI inh inconclusive, POLB inh inconclusive
Nc1ncnc2c1ncn2[C@@H]1O[C@H](COP(=O)(O)OP(=O)(O)OP(=O)(O)OP(=O)(O)OC[C@@H]2O[C@H](n3cnc4c(N)ncnc43)[C@@H](O)[C@@H]2O)[C@H](O)[C@H]1O	none (no result: FEN1 inh, WRN helicase inh, POLK inh)
O=C(NCc1ccccc1)C1=C[C@@H](c2ccc3c(c2)OCO3)C[C@@H](OCCCCO)O1	none (no result: POLB inh)
Cn1c(C(=O)NCCc2ccccc2)cc2sc(Cl)cc21	none (no result: WRN helicase inh)
CC(=O)c1ccc(S(=O)(=O)N2CCNC(=O)C2)cc1	Pol eta inh 22.4µM, POLI inh inconclusive (no result: POLB inh)
CC12CN3CC(c4ccccc4)(CN(C1)C3c1ccc(Cl)cc1)C2=O (stereo not drawn)	none (no result: WRN helicase inh)
O=C1C=CC(=O)N1N(c1ccccc1)c1ccccc1	WRN helicase inh 35.5µM
O=C(O)c1cccc(NC(=O)c2ccc(N3C(=O)c4ccc(C(=O)Nc5cccc(C(=O)O)c5)cc4C3=O)cc2)c1	none
COCc1cc(=O)[nH]c(Nc2nc(C)c3ccccc3n2)n1	FEN1 inh 50µM
CC1=C/C(=C(/c2ccc(O)c(C)c2)c2ccccc2S(=O)(=O)O)C=CC1=O	FEN1 inh inconclusive, POLI inh inconclusive (no result: POLB inh)

Assay outcomes as filed in PubChem.
